Reference: PubChem BioAssay (NCATS)
Results filed as inconclusive are left out. Calls of active or inactive are those of the source. Calls come from the whole dose curve; as a rule, active = well fitted inhibition curve with a large enough effect; inconclusive = small, poorly fitted or top-dose-only effect; inactive = flat fitted curve, though single readings scatter.

Legend:
Test in all cases: qHTS profiling for inhibitors of Plasmodium falciparum proliferation (AID 504749); note: nearly all actives have a fitted effect of over 60% in size
Conditions in all cases: P. falciparum in erythrocytes, SYBR Green DNA, 72 h; series mostly up to 28.7 µM
7G8 = tested on: 7G8
Method in brief: (§1)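 In a 72 h erythrocytic culture (37 C, humidified, 5% CO2) at 2.5% hematocrit and 0.3% starting parasitemia, compounds were tested; SYBR Green I in detergent lysis buffer stained parasite DNA overnight.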

AA1029 = tested on: AA1029
Method in brief: as §1

CP191 = tested on: CP191
Method in brief: as §1

CP211 = tested on: CP211
Method in brief: as §1

CP215 = tested on: CP215
Method in brief: as §1

CP217 = tested on: CP217
Method in brief: as §1

CP265 = tested on: CP265
Method in brief: as §1

CP291 = tested on: CP291
Method in brief: as §1

CP297 = tested on: CP297
Method in brief: as §1

CP315 = tested on: CP315
Method in brief: as §1

DIV14 = tested on: DIV14
Method in brief: as §1

DIV17 = tested on: DIV17
Method in brief: as §1

ECU = tested on: ECU
Method in brief: as §1

FAB9 = tested on: FAB9
Method in brief: as §1

HB3 = tested on: HB3
Method in brief: as §1

ICS = tested on: ICS
Method in brief: as §1

JCK = tested on: JCK
Method in brief: as §1

N140 = tested on: N140
Method in brief: as §1

PC26 = tested on: PC26
Method in brief: as §1

TAB113 = tested on: TAB113
Method in brief: as §1

Measured: Potency
Potency is the fitted concentration of half-maximal effect.

Cc1cn([C@H]2C[C@H](N=[N+]=[N-])[C@H](CO)O2)c(=O)[nH]c1=O
inactive: all assays above

O=C(O)[C@@H](S)[C@H](S)C(=O)O
active: 7G8 5.01 µM | AA1029 10 µM | CP191 8.91 µM | CP211 6.75 µM | CP215 9.53 µM | CP217 6.31 µM | CP265 8.91 µM | CP291 12 µM | CP297 15.1 µM | CP315 15.1 µM | DIV14 8.49 µM | DIV17 13.5 µM | ECU 11.2 µM | FAB9 11.2 µM | HB3 10 µM | ICS 8.91 µM | JCK 11.2 µM | N140 7.94 µM | PC26 8.49 µM | TAB113 11.2 µM

NS(=O)(=O)c1cc2c(cc1Cl)N[C@H](Cc1ccccc1)NS2(=O)=O
inactive: all assays above

CC(C)(C)NC[C@@H](O)c1ccc(O)c(CO)n1
inactive: all assays above

C[C@]12CC[C@H]3c4ccc(O)cc4CC[C@@H]3[C@H]1CC[C@@H]2OC(=O)CCC1CCCC1
active: 7G8 4.47 µM | DIV14 9.53 µM | DIV17 10.7 µM | ICS 3.16 µM | N140 12.6 µM
not listed: CP191 | CP265 | ECU | HB3 | PC26 | TAB113
inactive: all other assays above

CN(C)[C@H]1C(=O)C(C(=O)NCN2CCCC2)=C(O)[C@]2(O)C(=O)C3=C(O)c4c(O)cccc4[C@](C)(O)[C@H]3C[C@H]12
inactive: all assays above
